Bioassay records from PubChem.
Hits are enriched below; roughly 6.9% of the tested compounds scored in any of these assays.
KB-3-1 tox = KB-3-1 parental cell cytotoxicity | AID 1347075 | 400,000 compounds, 1.4% hits | Potency, µM (series often up to 46.1 µM), actives largely listed as cytotoxic | KB-3-1 viability, CellTiter-Glo ATP luminescence, 72 h; note: potency is the fitted concentration of half-maximal effect; % is set by controls: 0 for no effect and ±100 for the full control effect; nearly all actives have a fitted effect of over 60% in size
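Cytotoxicity in the drug-sensitive parental line KB-3-1 was scored as loss of CellTiter-Glo luminescence following 72 h incubation with compound. Values come from curve fitting of normalized concentration-response data.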
ASM inhibitor = inhibitors of human secretory acid sphingomyelinase | 340,000 compounds, 0.006% hits | Potency, µM (highest dose often 57.5 µM), inactives show top-dose activity change, negative = inhibition, actives largely listed as inhibitors | P17405 | placental ASM, HMU-PC fluorogenic substrate, 60 min; note: potency is the fitted concentration of half-maximal effect
Target sequence (P17405 47-631 limits assumed): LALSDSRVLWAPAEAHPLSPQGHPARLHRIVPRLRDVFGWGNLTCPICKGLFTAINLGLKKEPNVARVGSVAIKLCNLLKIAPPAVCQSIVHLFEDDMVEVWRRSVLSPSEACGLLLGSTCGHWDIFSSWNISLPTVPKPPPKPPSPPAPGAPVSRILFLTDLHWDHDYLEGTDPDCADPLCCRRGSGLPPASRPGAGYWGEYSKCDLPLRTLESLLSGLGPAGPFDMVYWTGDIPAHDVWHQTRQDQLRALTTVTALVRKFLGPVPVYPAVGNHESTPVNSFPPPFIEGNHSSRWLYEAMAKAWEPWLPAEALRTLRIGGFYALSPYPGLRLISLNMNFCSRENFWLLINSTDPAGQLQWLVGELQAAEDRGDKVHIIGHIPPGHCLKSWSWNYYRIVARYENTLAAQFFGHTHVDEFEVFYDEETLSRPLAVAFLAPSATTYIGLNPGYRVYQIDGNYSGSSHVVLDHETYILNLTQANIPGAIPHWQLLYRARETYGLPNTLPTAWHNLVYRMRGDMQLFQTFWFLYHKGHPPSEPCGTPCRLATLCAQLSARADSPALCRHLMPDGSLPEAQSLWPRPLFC
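Human placenta-derived ASM preincubated with compound 10 min at room temperature, then reacted with 9 uM (final) fluorogenic HMU-PC substrate for 60 min at 37 C. Stop solution raises pH to 10; fluorescence read at Ex 386/Em 447 nm.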
KB-V1 cytotox = KB-V1 MDR subline cytotoxicity; KB-V1 MDR cells viability, CellTiter-Glo, 72 h; Potency, µM (doses to about 46.1 µM), most hits filed as cytotoxic; 400,000 compounds, 3.4% hits; AID 1347076; note: potency is the fitted concentration of half-maximal effect; % is set by controls: 0 for no effect and ±100 for the full control effect; nearly all actives have a fitted effect of over 60% in size
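qHTS viability screen in drug-selected KB-V1 MDR cells: 72 h compound treatment at 37 degrees C, ATP luminescence end point.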
MCF10A rerep = induces DNA re-replication in MCF 10a normal breast cells. MCF 10A DNA re-replication, Hoechst nuclear intensity, 48 h. Potency, µM (highest dose often 46.1 µM), inactives show top-dose activity, positive = re-replication, hits mostly activators. 350,000 compounds, 2.9% hits; note: potency is the fitted concentration of half-maximal effect; % of control where 0% means no effect; nearly all actives have a fitted effect of over 50% in size
Giardia killer = Giardia lamblia killing; Giardia lamblia trophozoite viability; activity change, % at 7.66 µM, hits read low; 340,000 compounds, 0.15% hits; in the data active = activity change below about -80%; inconclusive = between about -30% and that limit;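 note: parasites exposed to compound for two days anaerobically before the ATP read; % is set by controls: 0 for no effect and ±100 for the full control effect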
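Viability, read as ATP luminescence: trophozoites at 100 cells/well, compound added, 48 hrs anaerobic at 37 deg C, then 15-30 min room-temperature development before reading.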
SW480 rerep = DNA re-replication induction in SW480 cells. SW480 DNA re-replication, Hoechst DNA content imaging, 48 h. Potency, µM (series often up to 46.1 µM), without a hit: top-dose re-replication activation, actives largely listed as activators. 340,000 compounds, 1.8% hits. AID 624297; note: potency is the fitted concentration of half-maximal effect; % of control where 0% means no effect; nearly all actives have a fitted effect of over 55% in size
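Per well, 250 cells were exposed to pinned compound for 48 hr. Nuclear DNA was visualised with Hoechst (40 min, 37 C) and total object intensity recorded by fluorescence scanning.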
Active calls of the source: *; i = inactive; u = inconclusive; x = no result given; [ ] = another dose, or the depositor's remark. Unless noted, calls come from the whole dose curve; as a rule, active = well fitted curve in the direction sought with a large enough effect; inconclusive = small, poorly fitted or top-dose-only effect, or another doubt; inactive = no such curve, though single readings can be large; an effect the other way counts as inactive or inconclusive.

SMILES	KB-3-1 tox	ASM inhibitor	KB-V1 cytotox	MCF10A rerep	Giardia killer	SW480 rerep
CCS(=O)(=O)c1nc(S(=O)(=O)c2ccc(C)cc2)c(N2CCN(CCO)CC2)s1	i	-1%	i	0%	14	1%
CCN1CCCC1CNCC(O)COc1ccc(C(C)(C)C)cc1C (configuration not stated)	i	1%	i	9.2µM*	2	u
C/C=C\C(=O)N(CC)c1ccccc1C	x	x	x	-3%[20.6 µM]	x	-5%[20.6 µM]
COc1cc(C2CC(=O)c3cnc(N4CCN(Cc5ccccc5)CC4)nc3C2)cc(OC)c1OC (configuration not stated)	5.8µM*	2%	u	13µM*	-14	2.9µM*
CCN(CC)CC(=O)N1c2ccccc2Sc2ccccc21	i	3%	i	-1%	-1	-10%
N#CC1C=Cc2c(ccc3ccccc23)N1C(=O)c1ccccc1 (configuration not stated)	0.46µM*	-10%	i	1.5µM*	u	3.7µM*
CC(C)C[C@@H](N)C(=O)O	x	x	x	-3%	x	1%
CCOC(=O)N1CCc2c(sc(NCc3cc(OC)ccc3OC)c2C(=O)Nc2cc(OC)ccc2OC)C1	i	x	i	x	x	x
COc1cc2c(cc1OC)C(COc1ccccc1OC)N(C(C)=O)CC2 (configuration not stated)	i	0%	i	11%	-2	-9%
CN(C)CCCNC(=O)C(=O)Nc1ccc2c(c1)N(S(=O)(=O)c1cccs1)CCC2	u	1%	i	u	-4	2%
O=C(C1CC1)N1CCc2cc(Br)cc(S(=O)(=O)Nc3ccc(F)c(F)c3)c21	i	x	u	x	x	x
COc1ccccc1C(=O)Nc1ccc(N2CCCCC2)cc1	i	3%	21µM*	6%	u	-3%
S=C(NCCSCc1ccc(Cl)cc1)Nc1ccccc1	i	-19%	u	23%	19	5%
COc1ccc(OCC(O)CNCc2ccco2)cc1 (configuration not stated)	i	1%	i	0%	-4	3%
COc1c(C)cc(Br)cc1C(=O)Nc1ccccc1C	i	1%	i	1.5µM*	-3	-37%
CCC(C)NC(=O)c1nc2c(nnn2Cc2ccccc2Cl)c(=O)[nH]1 (configuration not stated)	i	-1%	i	1%	-12	-5%
O=C1c2cccc3c([N+](=O)[O-])ccc(c23)C(=O)N1O	i	2%	i	21µM*	-24	u
CC(NC(=O)CCSCCC(=O)NC(C)c1ccccc1)c1ccccc1 (configuration not stated)	i	3%	16µM*	15%	9	-2%
N#CC(=C1C=C(Br)C(=NO)C=C1Cl)c1ccc(Cl)cc1	u	x	i	x	x	x
Oc1c(Cl)cc(Cl)cc1/C=N/Nc1ncc(Br)cn1	u	1%	i	u	-9	0.16µM*
Cc1ccc(NC(=O)c2cc(S(=O)(=O)Nc3ccc(C)cc3)cs2)cc1	u	-20%	4.1µM*	6%	1	u
O=C(CSc1nnc2c3ccccc3c3ccccc3c2n1)Nc1ccccc1F	i	-3%	3.7µM*	-1%	17	-4%
CC(Oc1ccc(F)cc1)C(=O)Nc1nc(-c2ccccn2)cs1 (configuration not stated)	u	4%	i	3.3µM*	6	-13%
Cc1cccc(-n2c(SCc3cc(=O)n4ccsc4n3)nc3ccccc32)c1	u	-8%	13µM*	8%	-5	u
COc1cccc(NC(=O)CN(C)C(=O)c2cccnc2Nc2cccc(C(F)(F)F)c2)c1	u	-2%	u	21µM*	2	u
SMILES	KB-3-1 tox	ASM inhibitor	KB-V1 cytotox	MCF10A rerep	Giardia killer	SW480 rerep
Cc1cccc(C)c1NC(=O)CSc1nc(C)c(CC(=O)c2ccc(Br)cc2)c(C)c1C#N	u	-3%	u	16µM*	-16	10%
CCOc1ccc(-n2c(C)nnc2SCC(=O)N(CC)CC)cc1	i	2%	16µM*	14%	-17	-8%
CCc1ccc2c(c1)c(=O)c(C(=O)c1ccccc1)cn2CC(=O)Nc1ccc(C)c(Cl)c1	i	x	i	x	x	x
COC(=O)c1cn(C(=O)c2ccc(OC)cc2)c2ccccc12	u	-8%	i	5.8µM*	4	2.3µM*
Cc1ccc(S(=O)(=O)N2CCCCC2CCNC(=O)C(=O)NCc2cccnc2)cc1 (configuration not stated)	8.2µM*	x	u	u	-18	16µM*
O=C(c1ccc(S(=O)(=O)Cc2ccccc2F)c([N+](=O)[O-])c1)N1CCCC1	i	1%	i	-1%	5	5%
Cc1cccc(NC(=O)c2c(C)cc(C)nc2SCC(=O)c2ccccc2)c1	i	x	u	x	x	x
Cc1ccc2c(c1)c1c(c(=O)n(-c3ccccc3C)c(=O)n1CC(=O)NCc1ccccc1)n2C	i	x	i	x	x	x
Cc1ccc(NC(=O)Cn2nc(C(F)(F)F)c3c2CCCC3)cc1C	i	x	i	x	x	x
O=C(COc1ccc(Cl)cc1)NCC(c1ccco1)S(=O)(=O)c1ccc(F)cc1 (configuration not stated)	i	x	i	x	x	x
C=CC12C=CC=CN1C(C(=O)OC)=C(C(=O)OC)C(C(=O)OC)=C2C(=O)OC (configuration not stated)	i	-8%	18µM*	-10%	-5	-90%
O=C(Nc1ccc(F)cc1)Nc1ccc(N2CCCC2)c(S(=O)(=O)Nc2ccccc2Cl)c1	21µM*	-8%	u	13%	20	u
Cc1ccc(NC(=O)Cc2coc3ccc(C(C)C)cc23)cc1Cl	u	x	16µM*	x	x	x
Cc1ccc(S(=O)(=O)NC(C)(C)CN2CCNCC2)cc1	i	2%	i	u	-8	21µM*
COc1cc(/C=C/c2ccc3cccc([N+](=O)[O-])c3n2)ccc1OCC#N	i	-14%	i	8%	-21	0%
